# Values without a mark were called inactive. Results filed as inconclusive are left out. The source made the active and inactive calls. Unless noted, the call rests on the fitted dose curve; in most records, active means well fitted curve in the direction sought with a large enough effect; inconclusive means small, poorly fitted or top-dose-only effect, or another doubt; inactive means no such curve, though single readings can be large; an effect the other way counts as inactive or inconclusive.
# How the values were obtained:
# [1] = AP1 Signaling Pathway (AID 357; active means well fitted curve in either direction with a large enough effect, not every such curve was filed as active; further: on the % scale 0 is the no-effect control and ±100 the full control effect); details: ME-180 AP-1-bla reporter, EGF-induced, beta-lactamase ratio, 5 h; at 7.69 µM (top of the series) unless noted
# How it was run: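 ME-180 cells with beta-lactamase reporter under AP-1 response element, stimulated with EC50 EGF; compounds tested in titration series, 5 h at 37 °C. CCF4 substrate added 2.5 h at room temperature; 460/530 nm emission ratio gave %activity and AC50.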
# [2] = target: Cytochrome P450 1A2 (Homo sapiens) (UniProt P05177); assay: p450-cyp1a2 (AID 410; calls by dose curve; further: potency means the concentration at half of the fitted maximal effect)
# Cytochrome P450 1A2 (Homo sapiens), sequence (P05177 whole entry, looked up): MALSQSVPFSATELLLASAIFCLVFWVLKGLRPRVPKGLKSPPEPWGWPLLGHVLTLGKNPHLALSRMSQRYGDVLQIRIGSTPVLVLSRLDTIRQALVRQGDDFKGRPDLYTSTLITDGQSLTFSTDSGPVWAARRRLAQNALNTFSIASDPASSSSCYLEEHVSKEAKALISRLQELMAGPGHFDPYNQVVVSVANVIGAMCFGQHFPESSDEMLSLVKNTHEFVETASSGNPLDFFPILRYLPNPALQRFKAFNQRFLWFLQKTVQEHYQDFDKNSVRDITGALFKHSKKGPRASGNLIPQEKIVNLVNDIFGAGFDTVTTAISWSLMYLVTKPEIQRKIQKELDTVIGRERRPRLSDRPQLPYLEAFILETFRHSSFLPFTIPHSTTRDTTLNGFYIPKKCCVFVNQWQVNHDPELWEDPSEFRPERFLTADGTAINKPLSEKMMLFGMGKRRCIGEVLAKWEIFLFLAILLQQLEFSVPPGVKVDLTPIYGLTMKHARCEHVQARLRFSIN
# How it was run: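 O-Demethylation of luciferin 6' methyl ether by human CYP1A2 is monitored as luciferase luminescence. Substrate sits at Km (100uM); enzyme is 20nM. Values are scaled to 57 uM furafylline as maximal inhibition.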
# [3] = NFAT Signaling Pathway (AID 444; active means well fitted curve in either direction with a large enough effect, not every such curve was filed as active;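 further: carbachol stimulus at about its EC50 of 1 µM final; on the % scale 0 is the no-effect control and ±100 the full control effect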); details: Jurkat NFAT-bla M1, carbachol, beta-lactamase ratio, 5 h; at 7.69 µM (top of the series) unless noted
# How it was run: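 Jurkat cells carrying an NFAT-driven β-lactamase reporter and co-transfected muscarinic M1 receptor were treated with compound plus carbachol (1 uM final, an EC50 level) for 5 h at 37 °C. CCF4 loading followed for 1 h at RT; 460/530 nm ratio gave %activity.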
# [4] = Stat Signaling Pathway (AID 446; active means well fitted curve in either direction with a large enough effect, not every such curve was filed as active;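 further: ME-180 cervical cancer cells given 40 pM IL-6 alongside compound; SIE-controlled beta-lactamase reporter measured as 460/530 nm FRET emission ratio; on the % scale 0 is the no-effect control and ±100 the full control effect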); details: ME-180 (cervical carcinoma) SIE beta-lactamase reporter, IL-6 stimulated, 5 h; at 7.69 µM (top of the series) unless noted
# How it was run: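 FRET read-out (405 nm excitation, 460/530 nm emission) of a beta-lactamase reporter under a STAT-inducible element in ME-180 cervical carcinoma cells. Cells with compound receive 40 pM IL-6 for 5 h. Values are normalised to AC90 stimulation and AC90 JAK-inhibitor controls.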
# [5] = target: Glucocorticoid receptor (Homo sapiens) (UniProt P04150); assay: GR-GFP Redistribution (AID 450;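 active means compounds whose dose series gives a full or clear partial fitted curve of increased nuclear translocation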; further: potency means the concentration at half of the fitted maximal effect); details: U2OS GR-GFP nuclear translocation, laser cytometry, 2 h
# Glucocorticoid receptor (Homo sapiens), sequence (P04150 whole entry, looked up, the tested form may be a part): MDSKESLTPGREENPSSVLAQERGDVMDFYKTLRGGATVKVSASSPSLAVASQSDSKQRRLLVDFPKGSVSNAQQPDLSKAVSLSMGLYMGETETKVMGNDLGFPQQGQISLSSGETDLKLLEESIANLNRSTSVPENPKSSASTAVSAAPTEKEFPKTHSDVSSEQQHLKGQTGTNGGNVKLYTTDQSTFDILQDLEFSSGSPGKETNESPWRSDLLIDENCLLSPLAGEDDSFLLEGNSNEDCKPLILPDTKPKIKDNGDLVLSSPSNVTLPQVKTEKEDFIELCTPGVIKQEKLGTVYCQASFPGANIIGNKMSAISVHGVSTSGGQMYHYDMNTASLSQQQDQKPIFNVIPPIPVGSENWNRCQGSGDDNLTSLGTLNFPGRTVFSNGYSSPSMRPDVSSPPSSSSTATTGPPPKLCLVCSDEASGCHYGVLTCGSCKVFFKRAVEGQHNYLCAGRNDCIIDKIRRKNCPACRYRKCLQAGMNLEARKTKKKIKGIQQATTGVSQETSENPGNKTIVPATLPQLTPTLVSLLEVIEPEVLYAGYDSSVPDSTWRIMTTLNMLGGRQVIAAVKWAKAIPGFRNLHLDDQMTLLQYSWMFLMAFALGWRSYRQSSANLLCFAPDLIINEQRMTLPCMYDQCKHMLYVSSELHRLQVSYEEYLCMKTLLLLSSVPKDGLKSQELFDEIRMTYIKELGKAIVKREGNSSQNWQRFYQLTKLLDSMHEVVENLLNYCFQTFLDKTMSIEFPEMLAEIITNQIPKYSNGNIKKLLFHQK
# [6] = target: Glucocorticoid receptor (Homo sapiens) (UniProt P04150); assay: GR-EFC Redistribution (AID 451; calls by dose curve; further: potency means the concentration at half of the fitted maximal effect); details: CHO-K1 GR-EFC translocation, beta-gal luminescence, 2 h
# How it was run: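 CHO-K1 cells stably expressing nuclear-localized β-gal enzyme acceptor and GR fused C-terminally to the enzyme donor fragment; ligand-driven nuclear translocation restores β-gal by complementation. Compounds titrated up to 46 uM final, 2 h at 37 °C; luminescence read.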
# [7] = target: 3',5'-cyclic-AMP phosphodiesterase 4B (Homo sapiens) (UniProt Q07343); assay: qHTS Assay for Inhibitors of PDE-IV (AID 607; active means well fitted activation curve with a large enough effect in the main read-out, with a control signal flat, not every such curve was filed as active; further: % of control where 0% means no effect)
# 3',5'-cyclic-AMP phosphodiesterase 4B (Homo sapiens), sequence (Q07343 whole entry, looked up): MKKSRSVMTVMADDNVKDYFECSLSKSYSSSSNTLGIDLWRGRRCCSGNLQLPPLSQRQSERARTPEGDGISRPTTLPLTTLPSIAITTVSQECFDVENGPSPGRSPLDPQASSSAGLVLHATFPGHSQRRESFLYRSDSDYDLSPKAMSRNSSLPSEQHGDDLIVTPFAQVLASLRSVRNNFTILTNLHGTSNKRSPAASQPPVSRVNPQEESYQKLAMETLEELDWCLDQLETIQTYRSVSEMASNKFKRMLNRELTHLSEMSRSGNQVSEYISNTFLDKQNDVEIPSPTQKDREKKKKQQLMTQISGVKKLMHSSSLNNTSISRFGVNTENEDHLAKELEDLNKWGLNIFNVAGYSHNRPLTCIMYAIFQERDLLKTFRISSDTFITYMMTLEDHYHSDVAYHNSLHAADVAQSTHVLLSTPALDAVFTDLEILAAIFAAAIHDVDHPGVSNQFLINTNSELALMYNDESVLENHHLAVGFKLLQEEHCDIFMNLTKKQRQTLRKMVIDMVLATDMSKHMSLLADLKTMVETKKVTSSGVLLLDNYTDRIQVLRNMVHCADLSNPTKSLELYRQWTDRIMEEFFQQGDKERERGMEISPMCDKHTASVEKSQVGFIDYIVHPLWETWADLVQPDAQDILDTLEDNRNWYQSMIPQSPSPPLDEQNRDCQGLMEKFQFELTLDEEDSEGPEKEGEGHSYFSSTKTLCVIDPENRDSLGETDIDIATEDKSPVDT
# How it was run: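 Cell-based read-out of cAMP via a modified cyclic nucleotide-gated channel and membrane potential dye (535/590 nm) in HEK293 cells expressing PDE4 endogenously. Compounds tested up to 22.9 uM final; 100 uM RO 20-1724 reference.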
# [8] = target: Cytochrome P450 3A4 (Homo sapiens) (UniProt P08684); assay: qHTS Assay for Inhibitors and Substrates of Cytochrome P450 3A4 (AID 884); further: potency means the concentration at half of the fitted maximal effect; nearly all actives have a fitted effect of over 50% in size
# Cytochrome P450 3A4 (Homo sapiens), sequence (P08684 whole entry, looked up): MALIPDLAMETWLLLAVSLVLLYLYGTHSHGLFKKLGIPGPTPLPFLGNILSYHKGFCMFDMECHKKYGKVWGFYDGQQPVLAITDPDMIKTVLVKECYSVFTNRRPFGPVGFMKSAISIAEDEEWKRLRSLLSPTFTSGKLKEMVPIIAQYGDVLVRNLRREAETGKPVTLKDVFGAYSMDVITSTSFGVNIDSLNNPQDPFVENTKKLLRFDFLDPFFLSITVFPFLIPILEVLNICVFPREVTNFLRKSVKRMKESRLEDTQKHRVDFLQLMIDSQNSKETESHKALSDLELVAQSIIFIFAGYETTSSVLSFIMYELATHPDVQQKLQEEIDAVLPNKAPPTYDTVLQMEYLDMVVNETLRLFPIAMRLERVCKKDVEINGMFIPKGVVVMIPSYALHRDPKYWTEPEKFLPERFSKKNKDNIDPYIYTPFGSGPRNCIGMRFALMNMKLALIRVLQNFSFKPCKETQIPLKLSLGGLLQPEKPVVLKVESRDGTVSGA
# How it was run: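 Luminescent readout of luciferin produced by CYP3A4 (20 nM) dealkylation of Luciferin-PPXE, 25 uM (its KM). NADPH-driven reaction ran 60 min at RT after 10 min compound preincubation; data scaled to 57 uM ketoconazole as 100% inhibition.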
# [9] = target: Cytochrome P450 3A4 (Homo sapiens) (UniProt P08684); assay: qHTS Assay for Activators of Cytochrome P450 3A4 (AID 885); further: nearly all actives have a fitted effect of over 65% in size
# How it was run: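 Luminescent readout of luciferin formed from 25 uM Luciferin-PPXE (KM level) by 20 nM CYP3A4 in 200 mM KPO4, with 60 min NADPH-driven reaction at room temperature after 10 min compound exposure. Ketoconazole (57 uM) defined 100% inhibition.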
# [10] = target: Ubiquitin carboxyl-terminal hydrolase 1 (Homo sapiens) (UniProt O94782); assay: Inhibitors of USP1/UAF1: Pilot qHTS (AID 504865);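 further: rhodamine fluorescence freed from ubiquitin-rhodamine substrate followed over time; top concentration of the series differs between compounds; on the % scale 0 is the no-effect control and ±100 the full control effect; nearly all actives have a fitted effect of over 35% in size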
# Ubiquitin carboxyl-terminal hydrolase 1 (Homo sapiens), sequence (O94782 whole entry, looked up): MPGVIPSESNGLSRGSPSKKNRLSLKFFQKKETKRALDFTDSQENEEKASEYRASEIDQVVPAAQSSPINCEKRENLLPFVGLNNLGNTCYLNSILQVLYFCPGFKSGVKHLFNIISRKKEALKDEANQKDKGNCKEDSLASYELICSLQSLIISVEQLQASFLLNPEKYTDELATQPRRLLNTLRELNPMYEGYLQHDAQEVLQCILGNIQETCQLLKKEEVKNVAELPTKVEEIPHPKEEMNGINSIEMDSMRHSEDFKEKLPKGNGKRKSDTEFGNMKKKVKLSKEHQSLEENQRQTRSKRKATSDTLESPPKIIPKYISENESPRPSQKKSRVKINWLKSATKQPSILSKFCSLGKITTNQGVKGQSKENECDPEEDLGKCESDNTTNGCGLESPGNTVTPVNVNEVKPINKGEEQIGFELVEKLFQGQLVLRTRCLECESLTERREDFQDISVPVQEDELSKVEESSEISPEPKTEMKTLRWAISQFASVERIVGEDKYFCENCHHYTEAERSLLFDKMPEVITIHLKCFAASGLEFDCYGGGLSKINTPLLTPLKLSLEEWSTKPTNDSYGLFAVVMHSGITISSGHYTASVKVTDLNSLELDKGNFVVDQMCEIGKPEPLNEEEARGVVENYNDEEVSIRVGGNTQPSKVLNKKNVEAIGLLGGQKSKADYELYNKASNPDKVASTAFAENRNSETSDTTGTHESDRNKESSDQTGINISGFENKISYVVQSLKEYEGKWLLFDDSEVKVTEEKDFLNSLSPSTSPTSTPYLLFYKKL
# How it was run: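 1nM USP1/UAF1 + cpd, 15 min RT; start w/ Ub-Rho 150nM final; kinetic FL 480/540 nm, 6 reads q60 s. Buffer 50mM HEPES pH 7.8, 0.5mM EDTA, 1mM TCEP, 0.01% Tween-20, 0.1 mg/ml BSA.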
# [11] = Primary qHTS for small molecule stabilizers of the endoplasmic reticulum resident proteome: Secreted ER Calcium Modulated Protein (SERCaMP) assay (AID 1508630); further: on the % scale 0 is the no-effect control and ±100 the full control effect
# How it was run: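 The SH-SY5Y reporter protocol was run at 3 concentrations up to 38.3 uM (primary) or 11 concentrations (follow-up): 16 h compound, 100 nM thapsigargin for 4 h, then extracellular luciferase luminescence.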
# [12] = target: Lysosomal acid glucosylceramidase (Homo sapiens) (UniProt P04062); assay: Glucocerebrosidase-p2 (AID 348; in the data active means potency below about 10 µM; further: potency means the concentration at half of the fitted maximal effect); details: purified GBA, blue fluorogenic substrate, 40 min
# Lysosomal acid glucosylceramidase (Homo sapiens), sequence (P04062 whole entry, looked up): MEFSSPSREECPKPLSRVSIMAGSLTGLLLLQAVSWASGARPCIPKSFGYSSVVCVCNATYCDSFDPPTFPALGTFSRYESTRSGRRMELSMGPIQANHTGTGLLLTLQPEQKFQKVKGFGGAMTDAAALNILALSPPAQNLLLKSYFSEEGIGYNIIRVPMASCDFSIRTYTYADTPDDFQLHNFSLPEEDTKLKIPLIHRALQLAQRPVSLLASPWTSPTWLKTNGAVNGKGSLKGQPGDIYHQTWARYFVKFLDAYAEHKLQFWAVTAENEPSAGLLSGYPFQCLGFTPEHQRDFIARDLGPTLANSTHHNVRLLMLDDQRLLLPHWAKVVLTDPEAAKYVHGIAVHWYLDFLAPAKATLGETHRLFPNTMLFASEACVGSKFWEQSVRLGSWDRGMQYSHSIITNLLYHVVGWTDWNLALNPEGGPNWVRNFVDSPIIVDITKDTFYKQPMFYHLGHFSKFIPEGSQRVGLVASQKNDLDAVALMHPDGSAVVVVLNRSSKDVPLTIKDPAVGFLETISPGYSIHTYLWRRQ
# How it was run: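 Normal human glucocerebrosidase (0.2 nM) with blue fluorogenic substrate (80 uM final) in citrate/phosphate pH 5.9 with 10mM sodium taurocholate, 0.01% tween-20; 40 min RT, NaOH/glycine stop; fluorescence Ex 365/Em 440; AC50 from a titration from 0.6 nM upwards.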
# [13] = target: Cytochrome P450 2C9 (Homo sapiens) (UniProt P11712); assay: qHTS Assay for Inhibitors and Substrates of Cytochrome P450 2C9 (AID 883); further: potency means the concentration at half of the fitted maximal effect; nearly all actives have a fitted effect of over 60% in size
# How it was run: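 CYP2C9 deoxyluciferin hydroxylation, 37C, 60 min with NADPH regeneration; 10nM enzyme, 100uM Luciferin-H (KM). Glo detection reagent stopped reaction; luminescence normalized to sulphaphenazole (57uM) full inhibition.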
# [14] = target: Cytochrome P450 2D6 (Homo sapiens) (UniProt P10635); assay: qHTS Assay for Inhibitors and Substrates of Cytochrome P450 2D6 (AID 891); further: potency means the concentration at half of the fitted maximal effect; nearly all actives have a fitted effect of over 60% in size
# How it was run: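 Luminescent read-out of luciferin formed by 5 nM human CYP2D6 demethylating 30 uM Luciferin-ME EGE (Km level) over 60 min at room temperature after NADPH regeneration addition. Data normalized to full inhibition by 1.43 uM quinidine.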
# [15] = target: Cytochrome P450 2C19 (Homo sapiens) (UniProt P33261); assay: qHTS Assay for Inhibitors and Substrates of Cytochrome P450 2C19 (AID 899); further: potency means the concentration at half of the fitted maximal effect; nearly all actives have a fitted effect of over 60% in size
# Cytochrome P450 2C19 (Homo sapiens), sequence (P33261 whole entry, looked up): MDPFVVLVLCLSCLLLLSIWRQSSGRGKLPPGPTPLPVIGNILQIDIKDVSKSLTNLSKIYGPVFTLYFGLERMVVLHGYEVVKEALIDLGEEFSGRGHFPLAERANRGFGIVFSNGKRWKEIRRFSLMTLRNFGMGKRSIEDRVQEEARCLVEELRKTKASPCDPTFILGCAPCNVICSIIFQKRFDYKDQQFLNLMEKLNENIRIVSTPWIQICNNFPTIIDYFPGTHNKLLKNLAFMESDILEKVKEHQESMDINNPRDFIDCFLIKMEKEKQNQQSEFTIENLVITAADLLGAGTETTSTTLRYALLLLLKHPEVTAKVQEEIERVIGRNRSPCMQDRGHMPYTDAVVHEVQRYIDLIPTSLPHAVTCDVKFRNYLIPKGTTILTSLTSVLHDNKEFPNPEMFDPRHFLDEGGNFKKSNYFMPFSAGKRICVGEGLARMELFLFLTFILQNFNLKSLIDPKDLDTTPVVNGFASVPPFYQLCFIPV
# How it was run: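 In 50mM KPO4, the reaction held 5nM enzyme and KM-level (10uM) Luciferin-H EGE; it ran 60 min at 37C after NADPH regeneration and a 10 min compound preincubation. Luminescence values were scaled to 57uM ketoconazole as complete inhibition.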
# [16] = target: Dual specificity protein kinase CLK4 (Homo sapiens) (UniProt Q9HAZ1); assay: qHTS Assay for Inhibitors of CDC-like Kinase 4 (ADP-Glo Assay) (AID 1771); further: nearly all actives have a fitted effect of over 70% in size; further: potency means the concentration at half of the fitted maximal effect
# Dual specificity protein kinase CLK4 (Homo sapiens), sequence (Q9HAZ1 whole entry, looked up): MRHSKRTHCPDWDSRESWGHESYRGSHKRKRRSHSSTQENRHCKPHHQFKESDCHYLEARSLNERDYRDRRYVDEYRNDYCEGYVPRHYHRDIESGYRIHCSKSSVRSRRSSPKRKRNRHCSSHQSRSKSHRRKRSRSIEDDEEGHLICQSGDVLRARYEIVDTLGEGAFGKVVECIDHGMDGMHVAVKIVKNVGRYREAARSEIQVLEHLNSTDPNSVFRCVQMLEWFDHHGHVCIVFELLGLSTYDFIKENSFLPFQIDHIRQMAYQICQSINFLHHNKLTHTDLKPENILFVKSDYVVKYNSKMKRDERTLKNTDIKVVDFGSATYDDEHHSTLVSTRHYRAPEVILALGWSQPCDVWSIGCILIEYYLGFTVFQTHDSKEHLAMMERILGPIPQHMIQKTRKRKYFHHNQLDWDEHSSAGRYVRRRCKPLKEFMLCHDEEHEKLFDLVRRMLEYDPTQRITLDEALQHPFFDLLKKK
# How it was run: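 Compounds are pin-transferred onto substrate mix (100 uM RS peptide, 1 uM ATP), then 25 nM Clk4 is added. After 1 hr at room temperature, ADP-Glo reagent runs 45 min, detection reagent 30 min, then luminescence is read.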
# [17] = target: Dual specificity protein kinase CLK4 (Homo sapiens) (UniProt Q9HAZ1); assay: qHTS Assay for Inhibitors of CDC-like Kinase 4 (ADP-FP Assay) (AID 1795);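 further: recombinant human CLK4 phosphorylating RS repeat peptide at 1 µM ATP; on the % scale 0 is the no-effect control and ±100 the full control effect; nearly all actives have a fitted effect of over 60% in size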
# How it was run: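 FP readout: Orange Transcreener ADP2 tracer (4 nM) plus ADP antibody, read after 30 min at room temperature. Kinase step: 6.25 nM Clk4, 100 uM RS peptide, 1 uM ATP, pH 7.5, 1 h.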
# [18] = target: Mitogen-activated protein kinase 10 (Mus musculus) (UniProt Q61831); assay: JNK3 AlphaScreen Assay (AID 530; active means well fitted curve in either direction with a large enough effect, not every such curve was filed as active)
# How it was run: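 Phosphorylation of biotinylated GST-cJun(1-79) at Ser73 is measured by AlphaScreen proximity luminescence. Enzyme is JNK3 in HepG2 lysates activated with interleukin-1beta and tumor necrosis factor alpha; ATP is 10 uM final.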
Structure (SMILES),"activity change, negative = inhibition [1] [%]",Potency [2],"activity change, negative = inhibition [3]","activity, negative = inhibition [4] [%]",Potency [5] [µM],Potency [6] [µM],Potency [7],Potency [8],Potency [9],Potency [10],outcome [11],Potency [12],Potency [13],Potency [14],Potency [15],Potency [16],Potency [17],Potency [18]
COc1ccc2[nH]cc(CCNc3cc(-c4cccnc4)ncn3)c2c1,-10.1,3.16 µM (active),15.6%,-2.74,> 46,> 46,inactive,3.98 µM (active),inactive,inactive,inactive,–,–,–,–,–,–,–
COc1ccc2[nH]cc(CCNc3nc(-c4ccc(N(C)C)cc4)nc4ccccc34)c2c1,–,1.26 µM (active),–,–,> 46,> 46,–,2.51 µM (active),inactive,inactive,inactive,0.554 µM (active),0.398 µM (active),7.94 µM (active),7.94 µM (active),28.2 µM (active),inactive,–
CS(=O)(=O)Nc1cccc(-c2cncnc2Nc2ccccc2)c1,-20.2,5.01 µM (active),23.9%,-2.71,> 46,> 46,inactive,0.501 µM (active),inactive,inactive,inactive,> 11.4 µM,–,–,–,22.4 µM (active),inactive,inactive
Fc1ccc(Nc2ccnc(-c3ccc4c(c3)OCO4)n2)cc1,8.72,0.631 µM (active),-0.562%,-6.41,> 46,> 46,–,2 µM (active),inactive,–,inactive,> 11.4 µM,–,–,2 µM (active),31.6 µM (active),inactive,inactive
COc1ccc(CNc2cc(-c3ccccc3OC)ncn2)c(OC)c1,-6.46,–,17.7%,5.25,> 46,> 46,inactive,6.31 µM (active),inactive,inactive,inactive,> 11.4 µM,–,–,2 µM (active),inactive,inactive,inactive
COc1ccc2[nH]cc(CCNc3ccnc(-c4c(C)noc4C)n3)c2c1,-4.62,2 µM (active),9.64%,-5.35,> 46,> 46,inactive,2.51 µM (active),inactive,inactive,inactive,> 11.4 µM,–,–,1.58 µM (active),inactive,inactive,inactive
COc1ncc2nc(-c3cn(C)c4ccccc34)c(=O)n(CCC#N)c2n1,-17.8,5.01 µM (active),-2.23%,-7.24,> 9.22,> 46,inactive,6.31 µM (active),inactive,inactive,inactive,> 11.4 µM,–,–,–,inactive,inactive,inactive
COc1ccc(-c2nc3cnc(N(C)C)nc3n(Cc3cccs3)c2=O)cc1,17.1,1.58 µM (active),–,–,> 9.22,> 46,–,–,inactive,inactive,inactive,> 11.4 µM,–,–,–,inactive,inactive,–
CN(C)c1ncc2nc(-c3cc(F)cc(F)c3)c(=O)n(-c3ccccc3)c2n1,-8.03,0.316 µM (active),9.84%,12.5,> 9.22,> 46,inactive,–,–,inactive,inactive,> 11.4 µM,–,–,–,inactive,inactive,inactive
CCNc1ncc2nc(-c3cccc(C#N)c3)c(=O)n(Cc3cccc(OC)c3)c2n1,-6.16,–,-14.9%,-8.97,> 9.22,> 46,inactive,–,–,inactive,inactive,–,–,–,–,inactive,inactive,inactive
O=c1c(-c2ccc(Cl)cc2)nc2cnc(N3CCNCC3)nc2n1-c1ccccc1,–,–,153% [activator] (active),–,> 9.22,> 46,inactive,–,inactive,inactive,inactive,> 11.4 µM,–,–,–,inactive,inactive,–
CCNc1ncc2nc(-c3ccc(F)cc3)c(=O)n(-c3ccc(OC)cc3)c2n1,-1.24,6.31 µM (active),–,20.4,> 9.22,–,–,–,inactive,inactive,inactive,> 11.4 µM,–,–,–,inactive,inactive,inactive
COc1ccccc1-c1nc(N2CCOCC2)c2ccccc2n1,-9.32,0.501 µM (active),10.4%,14.3,> 46,> 46,–,–,inactive,inactive,inactive,> 11.4 µM,–,–,–,20 µM (active),inactive,inactive

# Reference: PubChem BioAssay (NCATS)
